# Only some compounds are listed: those with a hit (about 2% of all), similar ones and a draw of the others.
# Platelet DG rel: platelet dense granule release activity | 300,000 compounds, 0.22% hits | inhibition, %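 (compounds screened at 7.5 µM in platelet-rich plasma)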 | human platelet-rich plasma, SFLLRN dense granule ATP release, luminescence;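 active = mean replicate score, as percent of positive control, at or above 50; inconclusive = mean below 50 but at least one replicate at or above 50; inactive = mean and every replicate below 50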
# Yeast superoxide: yeast age-related superoxide inhibition as caloric restriction mimetic; S. cerevisiae aged cells, superoxide DHE fluorescence; stronger effect = lower value; superoxide response (% of plate mean), % at 10 µM; 330,000 compounds, 0.18% hits;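 active = superoxide response under a set limit, about three screen SD below normal, cut at about 65% in these data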;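 note: yeast aged for seven days with compound at 30 °C before DHE staining; 100% = average MFI of all compound-treated wells on the plate with controls excluded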
# PolyA inh: inhibitors of polyadenylation in S. cerevisiae | activity score, % at 12 µM | S. cerevisiae SKY197-pL101 polyadenylation reporter, beta-gal luminescence; efflux-impaired pdr1/pdr3 knockout yeast; score 100 = 6 SD above DMSO | AID 1875 | 300,000 compounds, 0.02% hits;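 active = lowest replicate activity score at least 50, where 100 means six control SD above control mean; inconclusive = lowest score under 50 but half or more replicates reach 50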;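 note: yeast exposed to compound for 9 h at 30 °C; higher score means more reporter readthrough which indicates perturbed polyadenylation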
# Calb FLC: C. albicans growth modulation with fluconazole; AID 1979; 300,000 compounds, 0.57% hits; C. albicans CaCi-2 (fluconazole-resistant clinical isolate) + fluconazole, Alamar Blue growth, 48 h; growth inhibition, % (no concentration beside the values);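 active = growth inhibition above about 58% in most replicates, limit read from the data, passing the limit was not always enough; inconclusive = exactly half the replicates above a set limit; inactive = most replicates below a set limit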;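 note: all wells also contain fluconazole at 8 µg/ml as a sub-toxic cotreatment; 0% = median of DMSO wells and 100% = median of geldanamycin control wells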
# SKKanGAS inh: blocks kanamycin growth of S. pyogenes SKKanGAS strain. 300,000 compounds, 1.3% hits. AID 1662. BacTiter-Glo, 6 h. inhibition, % at 7.5 µM;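 active = mean replicate score, as percent of positive control median, at least 50; inconclusive = mean below 50 but one replicate at or above 50; inactive = mean and every replicate below 50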;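 note: strain carries kanamycin resistance gene driven by streptokinase promoter and grows in 40 µg/ml kanamycin; loss of luminescence reflects streptokinase promoter inhibition or plain growth inhibition; 0% = median of DMSO wells and 100% = positive control at its reference dose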
# Starred values were filed as active, the others as inactive; ? = inconclusive; / = no result shown.
SMILES,Platelet DG rel,Yeast superoxide,PolyA inh,Calb FLC,SKKanGAS inh
O=C(Nc1nccs1)c1c(O)c2c(n(Cc3ccco3)c1=O)CCCC2,12,122,-6,-4,55*
CCOC(=O)c1ccc(-[n+]2c(-c3ccccc3)cc(-c3ccccc3)cc2-c2ccccc2)cc1,-4,101,-14,39,2
Ic1ccccc1CN[C@@H]1C2CCN(CC2)[C@@H]1C(c1ccccc1)c1ccccc1,/,98,/,/,/
COC(=O)C1=C(c2cccc(C#N)c2)C[C@@H]2CC[C@H]1N2C(=O)NCC1CC1,/,117,/,/,/
CCCCCn1c(=O)c(C(=O)Nc2ccccc2)c(O)c2ccccc21,-4,94,0,21,-1
O=[N+]([O-])NC1=NCCN1Cc1ccc(Cl)nc1,-7,108,-7,/,5
CCOC(=O)Cc1csc(NC(=O)c2c(O)c3ccccc3n(CCC(C)C)c2=O)n1,-5,97,-10,10,68*
COC(=O)C1=C(c2ccc(F)cc2OCc2ccccc2)C[C@@H]2CC[C@H]1N2C(=O)N1CCC(O)CC1,/,134,/,/,/
C[n+]1c(-c2ccccc2)cc(-c2ccc(Cl)cc2)cc1-c1ccccc1,4,97,19,97*,-2
Cc1ccc(-c2cc(-c3ccc(C)cc3)[n+](-c3ccc(C(=O)[O-])cc3)c(-c3ccc(C)cc3)c2)cc1,-4,94,-2,38,78*
COC(=O)C1=C(c2cc3ccccc3o2)C[C@@H]2CC[C@H]1N2C(=O)NCc1ccco1,2,108,-15,8,-1
Clc1ccc(CCC(Cn2ccnc2)Sc2c(Cl)cccc2Cl)cc1 (stereo not given),/,119,/,/,/
O=C(Nc1ccccc1)c1c(O)c2c(n(Cc3ccco3)c1=O)CCCC2,10,104,6,1,-4
CN(C)c1ccc(-[n+]2c(-c3ccccc3)cc(-c3ccccc3)cc2-c2ccccc2)cc1,1,/,-17,90*,-5
CCCCCCn1c(=O)c(C(=O)Nc2cnccn2)c(O)c2ccccc21,6,89,19,7,64*
CC1CCC(C(C)C)C(OP(N)(=O)c2ccccc2)C1 (stereo not given),-5,95,3,?,6
CCc1ccccc1NC(=O)N1C[C@H]2C[C@@H](C1)c1cccc(=O)n1C2,-2,106,13,-2,-3
COc1cccc(C(=O)C2CCCN(Cc3cccc4c3OCO4)C2)c1 (stereo not given),10,74,-14,108*,5
OC(CNC1CCCCCCC1)c1ccccc1 (stereo not given),28,116,7,-14,3
CCCCn1c(=O)c(C(=O)Nc2ccccn2)c(O)c2ccccc21,-8,101,4,28,53*
CC1CCC(C(C)C)C(OC(=O)COC(=O)c2ccccc2N)C1 (stereo not given),-1,98,7,-1,67*
CCCCCOc1ccc(C)cc1CN(CCCl)CCCl,15,113,-2,-18,-8
C[C@@H]1CC[C@@]2(NC1)O[C@H]1C[C@H]3[C@@H]4CC=C5C[C@@H](O)CC[C@]5(C)[C@H]4CC[C@]3(C)[C@H]1[C@@H]2C,-4,93,-22,79*,-1
CCNC(=O)C1OC(n2cnc3c(N)ncnc32)C(O)C1O (stereo not given),95*,97,3,1,-15
COC(=O)C1=C(c2ccc(Cl)c(C(F)(F)F)c2)C[C@@H]2CC[C@H]1N2C(=O)NCCOc1ccc(OC)cc1,/,96,/,/,/
SMILES,Platelet DG rel,Yeast superoxide,PolyA inh,Calb FLC,SKKanGAS inh
CC(C)[C@H]1CC2C3CC=C4C[C@@H](O)CC[C@]4(C)C3CC[C@]2(C)[C@H]1O (stereo not given in full),/,80,/,/,/
COC(=O)C1=C(N)Oc2cc(C)oc(=O)c2C12C(=O)Nc1ccccc12 (stereo not given),-6,111,4,8,5
CCCCCCn1c(=O)c(C(=O)Nc2c(C)n(C)n(-c3ccccc3)c2=O)c(O)c2ccccc21,2,116,-4,21,89*
Cc1ccc(-c2cc(-c3ccccc3)cc(-c3ccccc3)[n+]2-c2ccccc2)cc1,0,95,-16,86*,-4
Cc1ccc(-c2cc(-c3ccc(C)cc3)[n+](-c3ccccc3)c(-c3ccc(C)cc3)c2)cc1,7,95,6,106*,22
CCCCCCn1c(=O)c(C(=O)Nc2nc(CC(=O)OCC)cs2)c(O)c2ccccc21,1,113,3,6,-9

# Compound activity as filed in PubChem BioAssay.
